Results reported in PubChem BioAssay (NCI).
About 79,000 compounds went through this panel and 15% of them were active in at least one assay; those are over-represented in the sample as a whole. No stated cut-off is given here; in the data, active means growth inhibition above about 70%; inactive means the rest.

Tests used:
[1] = NCI Yeast Anticancer Drug Screen. Data for the rad50 strain (AID 155);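 further: 0% = growth of vehicle-only cultures of the same strain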; conditions: S. cerevisiae rad50 strain growth inhibition; at 50.0 µM; stronger effect = higher value
Procedure, shortened: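 Growth of the mutant yeast was measured after compound exposure and referenced to vehicle-treated cultures.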

[2] = NCI Yeast Anticancer Drug Screen. Data for the mec2-1 strain (AID 157); conditions: S. cerevisiae mec2-1 strain, at 50.0 µM, stronger effect = higher value
Procedure, shortened: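 mec2-1 yeast strain, carrying an alteration in DNA damage repair or cell cycle control, was exposed to compounds; growth inhibition was measured relative to vehicle-treated controls.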

[3] = NCI Yeast Anticancer Drug Screen. Data for the sgs1 mgt1 strain (AID 161);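 further: 0% = growth of cultures given vehicle only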; conditions: S. cerevisiae sgs1 mgt1 strain, at 50.0 µM, stronger effect = higher value
Procedure, shortened: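 Compounds are added to genetically altered yeast, and growth is compared with cultures given vehicle alone to give percent inhibition.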

[4] = NCI Yeast Anticancer Drug Screen. Data for the cln2 rad14 strain (AID 165);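 further: 0% = growth equal to vehicle treated cultures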; conditions: S. cerevisiae cln2 rad14 strain, at 50.0 µM, stronger effect = higher value
Procedure, shortened: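 Yeast carrying cln2 and rad14 alterations (cell cycle control and DNA damage repair) were exposed to compounds. Growth inhibition was measured against vehicle-treated controls.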

[5] = NCI Yeast Anticancer Drug Screen. Data for the bub3 strain (AID 167); conditions: S. cerevisiae bub3 mutant strain, at 50.0 µM, stronger effect = higher value
Procedure, shortened: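 Whole-cell yeast assay. The mutant strain was incubated with compounds, and growth inhibition was determined by comparison with vehicle-treated cells.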

[6] = NCI Yeast Anticancer Drug Screen. Data for the mlh1 rad18 strain (AID 175); conditions: S. cerevisiae mlh1 rad18 strain growth inhibition; at 50.0 µM; stronger effect = higher value
Procedure, shortened: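 Growth inhibition of the yeast strain was measured after compound exposure and expressed relative to vehicle-treated controls. The strain carries defined defects in DNA damage repair.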

Measured: growth inhibition

COc1ccc(Nc2cc[nH]c(=O)c2NC(C)=O)cc1
inactive: [1] 20.7% | [2] 4.9% | [3] 32.3% | [4] 14.7% | [5] 9.75% | [6] 21%

COC(=O)/C=C1\C(=O)c2ccccc2-c2ccccc21
inactive: [1] 35.8% | [2] 35.4% | [3] 13.9% | [4] 20.3% | [5] 25.4% | [6] 51.6%

C=C(CO)[C@H]1Oc2ccc(C(C)=O)cc2[C@@H]1O
inactive: [1] -16.1% | [2] -10.1% | [3] -24.6% | [4] 6.85% | [5] -10.7% | [6] -12.5%

CCOc1ccccc1/C=N/NS(=O)(=O)c1ccc([N+](=O)[O-])cc1
inactive: [1] -19.2% | [2] -23.1% | [3] 2.55% | [4] -18.6% | [5] 12.9% | [6] -14.2%

Oc1ccccc1-c1nnc2n1N=C(c1ccc(-c3ccccc3)cc1)CS2
inactive: [1] 32.5% | [2] -12.3% | [3] 23.4% | [4] 20.3% | [5] -6.95% | [6] 7.55%

COc1ccc(NC(=O)C2C(=O)N(c3ccc(OC)cc3)C(=O)/C2=N\NC(N)=O)cc1 (stereo unspecified)
inactive: [1] -8.9% | [2] -24.9% | [3] -48% | [4] 11.1% | [5] -9.6% | [6] -18.2%

Nc1ccccc1SC1CCCCC1O (stereo unspecified)
inactive: [1] -4.9% | [2] 2.2% | [3] -5.3% | [4] -8.2% | [5] 3.75% | [6] -7.15%

CCC(CO)(CO)CBr
inactive: [1] 3.75% | [2] -1.1% | [3] 0.6% | [4] -14.7% | [5] -4.9% | [6] 9.55%

C=C(C)C(=O)Nc1ccc(NS(=O)(=O)c2ccc(C(C)CC)cc2)c(O)c1 (stereo unspecified)
inactive: [1] 9.3% | [2] -8.7% | [3] 18.1% | [4] 35.5% | [5] 14.9% | [6] 1.2%

CCOC(=O)CCCN1CCC=C(C#N)C1
inactive: [1] 13% | [2] -2.2% | [3] 6.7% | [4] -7.7% | [5] 13% | [6] 7.85%

CCOCc1cc(Cc2cc(COCC)c3cccnc3c2O)c(O)c2ncccc12
inactive: [1] 55.7% | [2] 16.7% | [3] 39.6% | [4] 10.2% | [5] 0.45% | [6] 16.2%

CN(C)c1nc(OC2C(C3COC(C)(C)O3)OC3OC(C)(C)OC32)nc(N(C)C)n1 (stereo unspecified)
inactive: [1] 36.9% | [2] -9.65% | [3] 9.65% | [4] 26% | [5] -4.35% | [6] 2.15%

CCC1(C(=O)O)OC1(C)c1cccs1 (stereo unspecified)
inactive: [1] -40% | [2] -8.95% | [3] -3.35% | [4] -27.1% | [5] 10.5% | [6] 2%

CC(=O)OCC1OC(n2cnc3c(N)ncnc32)C(Nc2ccc([N+](=O)[O-])cc2[N+](=O)[O-])C(OC(C)=O)C1OC(C)=O (stereo unspecified)
inactive: [1] 23.2% | [2] 4.4% | [3] 5.8% | [4] 17.9% | [5] 3.45% | [6] 21.8%

CN(C)c1ccc(N=Cc2ccc(O)cc2)cc1
inactive: [1] 10.9% | [2] 0.55% | [3] -4.6% | [4] 2% | [5] 2.9% | [6] 7%

CNC(=O)OCC#CCOC(=O)NC
inactive: [1] -17.5% | [2] -9.9% | [3] -23.2% | [4] -4.85% | [5] -10.5% | [6] -25.1%

CC1OC(=O)C(O)=C1O (stereo unspecified)
inactive: [1] -5.15% | [2] -10.6% | [3] -5.75% | [4] 8.75% | [5] 8.85% | [6] -20.6%

O=C(N/N=C(/c1nc2ccc(Cl)cc2[nH]c1=O)C(O)c1ccc(Cl)cc1Cl)c1ccncc1 (stereo unspecified)
inactive: [1] 12.5% | [2] 10.2% | [3] -15.5% | [4] -34.6% | [5] -3.6% | [6] 23.1%

N#Cc1cc2c(cc1C#N)/C(=N\c1cccc(N)n1)N=C2Nc1cccc(N)n1
inactive: [1] 6.1% | [2] 19.1% | [3] 0.2% | [4] 1.25% | [5] 5.8% | [6] 22%

Oc1cncc2ccccc12
inactive: [1] 3.35% | [2] 5.2% | [3] 11.2% | [4] -1.35% | [5] 1.6% | [6] -4.85%

Fc1ccc(-c2cc(-c3ccc(F)cc3)cc(-c3ccc(F)cc3)c2)cc1
inactive: [1] -0.4% | [2] 11.5% | [3] 13.2% | [4] 14.2% | [5] -8.15% | [6] 10.4%

CC(=C\C=N\N(C)c1ccccc1)/C=C1\Cc2ccccc2C1=O
inactive: [1] -8.7% | [2] 2.2% | [3] -19.1% | [4] 14% | [5] -2.8% | [6] -9.65%

Cn1ncc2c(NCc3ccccc3)nc(Cl)nc21
inactive: [1] 6.5% | [2] -11.2% | [3] 16.4% | [4] -9.9% | [5] 5.85% | [6] 12.9%

CC(=O)Nc1nnnn1C
inactive: [1] -3.05% | [2] -2.3% | [3] 0.45% | [4] -40.1% | [5] -1.9% | [6] -10.9%

O=[N+]([O-])C(/C=N/Nc1ccccc1)/C=N/Nc1ccccc1
inactive: [1] -5.95% | [2] -8.3% | [3] -20.8% | [4] -6.55% | [5] -24.6% | [6] -10.9%

FC(F)(F)c1cc(Nc2nc(-c3ccccc3)nc3c2C(=NCc2ccco2)OC3=NCc2ccco2)ccc1Cl
inactive: [1] 5% | [2] 14.6% | [3] 2.9% | [4] -6.35% | [5] -4.7% | [6] 9.75%

C=CCc1ccc(OC(=O)CC)c(OC)c1
inactive: [1] -8.1% | [2] -22.4% | [3] -16.4% | [4] -8.75% | [5] -10.8% | [6] -9.95%

Fc1ccc(-c2cc(-c3cccs3)cc(-c3ccccc3)n2)cc1
inactive: [1] 8.6% | [2] -9.45% | [3] 21.2% | [4] 8.55% | [5] 20.8% | [6] 11.1%

C=C(Cl)CSc1ncnc2nc[nH]c12
inactive: [1] 34.5% | [2] 22.9% | [3] 18.2% | [4] 8.05% | [5] 30.6% | [6] 36.4%

Nc1ccc(Cn2cnc3c(=O)[nH]cnc32)cc1
inactive: [1] -11.7% | [2] -6.45% | [3] 7.7% | [4] -45.9% | [5] 6.85% | [6] -5.4%

O=C(CCl)OCCN(CCOC(=O)CCl)Cc1coc2ccccc2c1=O
inactive: [1] -4.35% | [2] -16.2% | [3] -4.85% | [4] -23.4% | [5] -1.1% | [6] -5.65%

CCC(=O)c1ccccc1C#N
inactive: [1] 8.5% | [2] -3.25% | [3] 1.6% | [4] -4.3% | [5] 0.1% | [6] -1.45%

NS(=O)(=O)c1ccc(N2C(=O)C3C(C2=O)C2(Cl)C(Cl)=C(Cl)C3(Cl)C2(Cl)Cl)cc1 (stereo unspecified)
inactive: [1] -6.4% | [2] -6.95% | [3] 3.25% | [4] 15.1% | [5] -4.7% | [6] 20.6%

O=[N+]([O-])c1ccc(CCn2cnc3c(N(CCO)CCO)ncnc32)cc1
inactive: [1] -7.85% | [2] -0.9% | [3] 3.6% | [4] -54.3% | [5] 6.95% | [6] -14.3%

Cc1cc2c(cc1Cl)SSc1cc(Cl)c(C)cc1S(=O)(=O)Nc1nc(N)nn1C(O)n1nc(N)nc1NS2(=O)=O
inactive: [1] 7.65% | [2] 11.4% | [3] 9.1% | [4] 20.7% | [5] 30.4% | [6] 0.45%

CCCCCNC(=O)c1csc(-c2csc(CCNC(C)=O)n2)n1
inactive: [1] -18.9% | [2] 4.85% | [3] 4.7% | [4] -26.1% | [5] 16.1% | [6] 3.8%

COC(=O)/C=C/C(=N/N(C)c1ccccc1)c1ccccc1
inactive: [1] 3.35% | [2] -0.2% | [3] 2.75% | [4] -49% | [5] 11% | [6] -5.15%

CCN(CC(=O)O)C(=O)c1cccnc1
inactive: [1] -17.9% | [2] 4.05% | [3] -33.4% | [4] -28.7% | [5] -6.6% | [6] -6.4%

O=C(O)c1cnc2c(ccc3[nH]cccc32)c1=O
inactive: [1] -7.3% | [2] -33.8% | [3] -9% | [4] 15.6% | [5] 19.6% | [6] -2.8%

CCCCCO[Si](OCCCCC)(OCCCCC)OCCCCC
inactive: [1] 3.8% | [2] -9.3% | [3] 29.4% | [4] -4.4% | [5] 1.55% | [6] 10.9%

CSc1nc(NN)c([N+](=O)[O-])c(SC)n1
inactive: [1] -7.55% | [2] -0.7% | [3] 1.2% | [4] -2.65% | [5] -14.5% | [6] 15.6%
